According to PubChem BioAssay (NCATS):
Results filed as inconclusive are left out. A call without a number means that no potency is given here. A number with no mark means an inactive call. Active and inactive are the calls of the source. The call rests on the fitted dose curve; in most records, active means well fitted inhibition curve with a large enough effect; inconclusive means small, poorly fitted or top-dose-only effect; inactive means flat fitted curve, though single readings scatter.

Target: Glutathione peroxidase 1 (Homo sapiens) (UniProt P07203)
Assay: Primary qHTS Assay for Inhibitors of Recombinant Selenoprotein Glutathione Peroxidase 1 (GPX1) (AID 1845191); further: nearly all actives have a fitted effect of over 65% in size
Settings: recombinant GPX1, GR-coupled NADPH fluorescence, 15 min; series mostly up to 48.8 µM; activity, negative = inhibition: at the top concentration
Description: Assay Provider: Elias S.J. Arner MD PhD.
Department of Medical Biochemistry and Biophysics
Karolinska Institutet, Solna, Stockholm, Sweden
Selenoprotein glutathione peroxidases (GPX), like the ubiquitously expressed GPX1 and the ferroptosis modulator GPX4, enact their antioxidant activities by reducing hydroperoxides using glutathione. […] GPX1 and GPX4 inhibitors have thus shown promise as anti-cancer agents. Existing inhibitors are often promiscuous, or modulate GPX activity only indirectly, so novel direct inhibitors identified through screening against GPX1 and GPX4 could be valuable. Here, we developed optimized glutathione reductase (GR)-coupled GPX assays for the biochemical high-throughput screen (HTS) of almost 12,000 compounds with known mechanisms of action. Initial hits were triaged using a GR counter-screen, assessed for isoform specificity using a separate GPX2 assay, and were assessed for general selenocysteine-targeting activity using a thioredoxin reductase (TXNRD1) assay. With this suite of assays, we identified novel GPX1/GPX2- and GPX4-specific inhibitors and can here present a validated pipeline for future discovery research for selenoprotein-targeting agents.
SEQUENCE No. (e.g., 1, 2, 3, etc.); […] (e.g., Cells, Incubation, Reagent, etc.); VALUE; DESCRIPTION.
1; Reagent 1; 3 uL; GPx1 enzyme or no enzyme control in 1536-well, black, solid Greiner assay plate.
2; Compound; 25 nL; Kalypsis pin tool (Wako USA) equipped with a 1536-well pin head.
3; Incubation; 30 min; room temperature.
4; Reagent 2; 1 uL; 10 nM GPX1, 1 mM GSH, 0.5 mM CHP, 0.5 mM NADPH, 100 nM GR, 0.01% BSA substrate
5; Detection; Fluorescence; ViewLux microplate reader, excitation 340 nm and emission 450 nm.
6; Incubation; 15 min; room temperature.
7; Detection; Fluorescence; ViewLux microplate reader, excitation 340 nm and emission 450 nm.
NOTES (numbers refer to Sequence numbers above)
1. 3 uL of 16.66 nM GPX1 and 0.016% BSA in assay buffer (50 mM Tris-HCl, 2 mM EDTA (pH 7.5), 150 mM NaCl) was added to columns 3-48 of 1536-well assay plates using a BioRAPTR Flying Reagent Dispenser (Let's Go Robotics (LGR), Carlsbad, CA). A no-enzyme control (0.01% BSA in TES assay buffer) was added to columns 1-2.
2. 25 nL of test compounds and DMSO controls were added to each well with a pin tool (Kalypsys).
3. The assay plates were incubated for 30 minutes at room temperature.
4. 1 uL of master mix (500 nM glutathione reductase (GR), 5 mM reduced glutathione (GSH), 2.5 mM NADPH in assay buffer) was added. 1 uL of cumene hydroperoxide (CHP) ([2.5 mM] in 50% EtOH) was then added within 5 minutes to initiate the reaction. Final concentrations were: 10 nM GPX1, 1 mM GSH, 0.5 mM CHP, 0.5 mM NADPH, 100 nM GR, 0.01% BSA.
5. Initial fluorescence readout (t=0) at 340/450 nm was measured using a ViewLux multimodal detector (PerkinElmer, Waltham, MA).
7. Endpoint fluorescence readout (t=15) at 340/450 nm was measured 15 min after room temperature incubation.

Sequence of Glutathione peroxidase 1 (Homo sapiens) (P07203 whole entry, looked up): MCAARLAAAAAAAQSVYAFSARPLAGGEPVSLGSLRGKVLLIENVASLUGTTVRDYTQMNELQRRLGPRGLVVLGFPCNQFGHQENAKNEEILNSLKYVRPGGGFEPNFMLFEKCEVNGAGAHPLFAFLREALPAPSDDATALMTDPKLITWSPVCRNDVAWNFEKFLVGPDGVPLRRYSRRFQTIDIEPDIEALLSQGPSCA

Structure (SMILES)	outcome	activity, negative = inhibition [%]	Potency
Cc1cc(NC(=O)Nc2ccc(N(C)C)cc2)c2cc(F)cc(F)c2n1	inactive [at 27.7 µM]		
Cc1ccc(S(=O)(=O)OCC(=O)Nc2ccc(C(=O)O)c(O)c2)cc1	inactive		
CCC[C@H](Nc1nc(-c2ccc(NC(=O)NCC)c(OC)c2)ncc1C)c1cccnc1	inactive		
Cc1cc2c(cc1C1(c3ccc(C(=O)O)cn3)CC1)C(C)(C)CCC2(C)C	inactive		
COc1c(C)cnc(Cn2cnc3c(Cl)nc(N)nc32)c1C	inactive		
Cn1cnc(-c2cc3nccc(Oc4ccc(NC(=S)NC(=O)Cc5ccccc5)cc4F)c3s2)c1	inactive		
O=C1NC(=O)C(c2cnc3ccccn23)=C1c1cn2c3c(cccc13)CN(C(=O)N1CCOCC1)CC2		4.43	
Fc1ccc(CNc2ncnc3ccc(F)cc23)cc1	inactive		
O=C(O)c1nc(=O)[nH]c(=O)[nH]1			inactive
COc1ccc2c(c1)c(C1=C(c3c[nH]c4ccccc34)C(=O)NC1=O)cn2CCCN(C)C	inactive		
O=C(Nc1cccc(C(F)(F)F)c1)Nc1cc(S(=O)(=O)NC2CC2)ccc1-c1ccsc1	inactive		
CC(NCCc1ccc(O)cc1)C(O)c1ccc(O)cc1 (stereo not given)	inactive		
Cc1cc2nc3c(=O)[nH]c(=O)nc-3n(CC(O)C(O)C(O)CO)c2cc1C (stereo not given)			inactive
Cc1ccc(NC(=O)c2cccc(N(C)C)c2)cc1NC(=O)c1ccc(O)cc1	inactive		
CCc1cc(-c2n[nH]c(C)c2-c2ccc3c(c2)OCCO3)c(O)cc1O		1.49	
CCOC(=O)N1c2ccc(C(F)(F)F)cc2[C@@H](N(Cc2cc(C(F)(F)F)cc(C(F)(F)F)c2)C(=O)OC)C[C@H]1CC			inactive
O=[N+]([O-])c1ccc(Nc2ccccc2-c2ccccc2)c2nonc12	inactive		
Cc1cc(OCCCS(C)(=O)=O)cc(C)c1-c1cccc(COc2ccc3c(c2)OC[C@H]3CC(=O)O)c1			inactive
CN(C)CCCNC(=O)c1ccc(-c2cc(O)c3ncccc3c2)cc1			inactive
O=C(O)C1=CC(O)C(O)[C@H](O)C1 (stereo not given in full)	inactive		

Structure (SMILES)	outcome	activity, negative = inhibition [%]	Potency
C[C@@H](O[C@H]1OCCN(Cc2n[nH]c(=O)[nH]2)[C@@H]1c1ccc(F)cc1)c1cc(C(F)(F)F)cc(C(F)(F)F)c1	inactive		
C[C@@H]1CCO[C@H]2Cn3cc(C(=O)NCc4ccc(F)cc4F)c(=O)c(O)c3C(=O)N12			inactive
COc1cc2ncnc(Nc3cc(Br)c(O)c(Br)c3)c2cc1OC			inactive
Cc1nn(Cc2ccccc2Cl)c(C)c1CN(C)CC(O)COc1ccc(Cl)cc1 (stereo not given)	inactive		
CC[C@@H]([C@H](C)O)n1ncn(-c2ccc(N3CCN(c4ccc(OCC5CO[C@@](Cn6cncn6)(c6ccc(F)cc6F)C5)cc4)CC3)cc2)c1=O (stereo not given in full)		1.99	
CCN(CC)CCCCNc1nc2cc(Cl)c(Cl)cc2nc1-c1ccc(-c2cccs2)s1	inactive		
CC(C)[C@H](O)C(=O)N[C@@H](C)C(=O)N[C@@H]1C(=O)N(C)CCc2ccccc21			inactive
c1cc(OCCN2CCCCC2)cc(-c2n[nH]c3ccc(-c4ncn[nH]4)cc23)c1	inactive		
CC(C)CN(C[C@@H](O)[C@H](Cc1ccccc1)NC(=O)O[C@H]1CO[C@H]2OCC[C@H]21)S(=O)(=O)c1ccc(N)cc1			inactive
NCc1c[nH]c(=S)n1[C@H]1CCc2c(F)cc(F)cc2C1	inactive		
CC(C)(O)CC(=O)NCCn1ccc2ncnc(Nc3ccc(Oc4cccc(C(F)(F)F)c4)c(Cl)c3)c21			inactive
Cc1cn([C@@H]2C[C@@H](O)[C@H](CO)O2)c(=O)[nH]c1=O			inactive
COc1nccc(-c2c(-c3ccc(F)cc3)ncn2C2CCNCC2)n1	inactive		
Cc1ccccc1-n1c(Cn2nc(-c3cccc(O)c3)c3c(N)ncnc32)nc2cccc(C)c2c1=O	inactive		
CNc1nc(Nc2ccc(C(=O)N3CCOCC3)cc2OC)ncc1Cl		-0.744	
O[C@@H](COc1cccc2ncccc12)CN1CCN(C2c3ccccc3[C@@H]3[C@H](c4ccccc42)C3(F)F)CC1 (stereo not given in full)			inactive
CN1c2ccccc2C(=O)N2CCc3c([nH]c4ccccc34)C21 (stereo not given)	inactive		
CN1CCN2c3ncccc3Cc3ccccc3C2C1 (stereo not given)			inactive
COc1ccc(CCN(C)CCCOc2ccc(S(=O)(=O)c3[nH]c4ccccc4c3C(C)C)cc2)cc1OC	inactive		
COc1cc2nccc(Oc3ccc(NC(=O)Nc4ccc(F)cc4F)c(F)c3)c2cc1OC	inactive		
